According to PubChem BioAssay (NCI):
The panel holds about 83,000 compounds, 20% with a hit somewhere; the sample as a whole holds those more often.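 For each line, cells grew in 96-well plates with the test compound present at a single concentration for 48 hours.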 A number with no mark means an inactive call. Activity calls are given as the source filed them. How the source made its calls: active means growth percent below 10; inactive means the rest.

What was measured:
Test in all cases: NCI-60 one-dose screen, 48 h (100 = growth as untreated, 0 = no growth, -100 = all killed)
Details in all cases: 10 µM unless noted
SN12C renal = tested on: SN12C renal
UO-31 renal = tested on: UO-31 renal
TK-10 renal = tested on: TK-10 renal
ACHN renal = tested on: ACHN renal
CAKI-1 renal = tested on: CAKI-1 renal
A498 renal = tested on: A498 renal
CCRF-CEM leukemia = tested on: CCRF-CEM leukemia
MOLT-4 leukemia = tested on: MOLT-4 leukemia

| SMILES | growth (SN12C renal) | growth (UO-31 renal) | growth (TK-10 renal) | growth (ACHN renal) | growth (CAKI-1 renal) | growth (A498 renal) | growth (CCRF-CEM leukemia) | growth (MOLT-4 leukemia) |
| --- | --- | --- | --- | --- | --- | --- | --- | --- |
| COc1ccccc1NC(=O)OCC12COCN1COC2 | 100% | 94.9% | 108% | 102% | 100% | 80.5% | 102% | 95.9% |
| c1ccc2c(Cc3csc4ccccc34)csc2c1 | 97.1% | 47.5% | 106% | 93.1% | 81.2% | 107% | 94.2% | 87% |
| NS(=O)(=O)c1ccc(N2N=C(c3ccc(Br)cc3)CC2c2cn(-c3ccccc3)nc2-c2ccc(Cl)cc2)cc1 (stereo not drawn) | 78.6% | 58.3% | 112% | 86.5% | 89% | 113% | 70.8% | 74.8% |
| COc1cc(C(=O)/C=C/c2cn(-c3ccccc3)nc2-c2cccc(Nc3ccnc4cc(Cl)ccc34)c2)cc(OC)c1OC | 90.9% | 86.4% | 133% | 108% | 103% | 99.6% | 21% | 63.3% |
| CCCCn1c(C)nc2cc(Nc3nc(Cl)nc4nc[nH]c34)ccc21 | 78.9% | 64.6% | 73.5% | 85.8% | 76.1% | 26% | 78% | 64% |
| CCOC(CN1CCN(CC(C)C(=O)c2ccccc2)CC1)c1ccccc1 (stereo not drawn) | 98.6% | 89% | 115% | 106% | 93.7% | 97.1% | 84.7% | 105% |
| C=CCn1c(C)nc2cc(Nc3nc(N4CCCC4)nc4nc[nH]c34)ccc21 | 36.8% | 61.2% | 11.8% | 17.8% | 89% | 1.35% (active) | 83.9% | 89% |
| COC1=CC(c2ccc[nH]2)=N/C1=C\c1[nH]c(C)c(C(=O)CCCCCCCCC(=O)O[C@H]2CC[C@H]3C4CCc5cc(O)ccc5C4CC[C@]23C)c1C (stereo partly drawn) | 39.6% | -13.3% (active) | 34.1% | 24.3% | 40.5% | -0.91% (active) | 11.5% | 19.5% |
| Cc1cc(C)c2c(n1)sc1c(Nc3ccc(O)cc3)ncnc12 | 21.5% | -10.3% (active) | 59.1% | 16% | 15.8% | 18.6% | 16.6% | – |
| NC(=O)c1noc(C(=O)c2ccccc2)c1N | 99.7% | 90.2% | 92.5% | 99.6% | 98.6% | 72% | 98.8% | 95.1% |
| COc1ccc(Nc2ncnc3c2sc2nc(C)cc(C)c23)cc1 | 99.7% | 91.5% | 115% | 97.2% | 99.2% | 91% | 104% | 95.9% |
| Cc1ccc(-c2nc3ccccc3c(=O)n2/N=C/c2cccc3ccccc23)cc1 | 82.3% | 48.3% | 101% | 80.7% | 54.4% | 109% | 55.2% | 55.9% |
| COc1cccc(Cn2c(-c3nonc3NC(C)=O)nc3ccccc32)c1 | 48.4% | 36% | 26.6% | 42.8% | 24% | -0.794% (active) | 41% | 38.7% |
| CC(=O)N1N=C(c2ccc(C)cc2)CC1c1cn(-c2ccccc2)nc1-c1cccc(Nc2ccnc3cc(Cl)ccc23)c1 (stereo not drawn) | 46.2% | 77.1% | 61.3% | 81.2% | 101% | 82.2% | -19.7% (active) | 23.4% |
| Fc1ccc(-c2ccnc3nc(-c4ccncc4)nn23)cc1 | 110% | 84.5% | 96.6% | 104% | 92.1% | 83.8% | 110% | 94.9% |
| Cc1cc(C)c2c(n1)sc1c(Nc3ccc(OCc4ccccc4)cc3)ncnc12 | 101% | 85.1% | 92.4% | 106% | 97.5% | 78.3% | 86.6% | 101% |
| COc1ccc(OC)c(Nc2nc(-c3c(C)nc4sccn34)cs2)c1 | 90.1% | 77.8% | 98% | 79.5% | 73.7% | 30.7% | 38.1% | 9.57% (active) |
| COc1ccc(/C=C2\N=C(c3cccnc3)N(c3ccccc3)NC2=O)cc1 | 105% | 82.2% | 101% | 115% | 97.6% | 71.8% | -21.1% (active) | 85.6% |
| CC(C)NC(=O)OCC#CCOC(=O)NC(C)C | 102% | 79.8% | 99.3% | 108% | 91.7% | 104% | 103% | – |
| COc1ccc(C2=Nn3c(nnc3-c3ccc(Cl)cc3N)SC2)cc1 | 99% | 83.4% | 130% | 97% | 92.9% | 118% | 73.2% | 101% |
| COc1cc(C2CC(c3cccc(Nc4ccnc5cc(Cl)ccc45)c3)=NN2c2ccccc2)cc(OC)c1OC (stereo not drawn) | 68.1% | 38% | 75.4% | 45% | 8.35% (active) | 73.3% | 57.1% | 74.4% |
| Cc1ccc(C2CC(c3cccs3)=NN2c2ccc(S(N)(=O)=O)cc2)s1 (stereo not drawn) | 98.3% | 75.8% | 94.8% | 91.9% | 86.7% | 89.9% | 80.6% | 89.2% |
| [Ag].[Ag].[NH-]S(=O)(=O)c1ccc(N=Nc2cc(N=Nc3ccc(S([NH-])(=O)=O)cc3)c3c(NC(=O)C(Cl)Cl)cccc3c2OC(=O)C(Cl)Cl)cc1.[c-]1nccs1.[c-]1nccs1 | 89.6% | 69.4% | 108% | – | 59.1% | 101% | 44.7% | 78.4% |
| O=C(Nc1ccc2[nH]c3ccccc3c2c1)c1ccccc1Cl | 61.3% | 65.7% | 49.7% | 70% | 27.2% | 44.7% | 40.1% | 33.4% |
| Cc1cc(C)c2c(NC(=O)Nc3ccc(Cl)c(Cl)c3)n[nH]c2n1 | 103% | 90.2% | 112% | 109% | 91.6% | 101% | 102% | 98.3% |
| CCCCCCCCCCCCCCCc1cc(O)ccc1[N+](=O)[O-] | 75.5% | 58.6% | 112% | 91.9% | 72.9% | 98% | 9.46% (active) | 32.2% |
| COc1ccc(C2CC(c3ccc(Nc4ccnc5cc(Cl)ccc45)cc3)=NN2c2ccccc2)cc1 (stereo not drawn) | 91.9% | 93.9% | 109% | – | 85.1% | 49.7% | 69.8% | 52.3% |
| COc1cc(C2C=C(C)N=C3SC=NN32)cc(OC)c1OC (stereo not drawn) | 100% | 99.5% | 109% | 102% | 99% | 90.9% | 90.7% | 97.2% |
| O=C(N=Nc1c(Cl)c(O)c2ccccc2c1O)C(=O)Nc1cccc(C(F)(F)F)c1 | 13.2% | 38.7% | 116% | 58.4% | 54.6% | 84.9% | 6.57% (active) | 35.2% |
